PubChem BioAssay (Tox21)
Inconclusive results are not listed. Active and inactive are the calls of the source. Unless noted, calls follow the shape of the dose curve; as a rule, active = well fitted curve in the direction sought with a large enough effect in the repeat runs; inconclusive = weak or mixed curves; inactive = no such curve, though single readings can be large; an effect the other way counts as inactive or inconclusive.

Legend:
[1] = qHTS assay for small molecules that induce genotoxicity in human embryonic kidney cells expressing luciferase-tagged ATAD5 (AID 651632); settings: HEK293T ATAD5-luciferase induction, 16 h; series mostly up to 83.3 µM; also: nearly all actives have a fitted effect of over 15% in size
Outline: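 DMSO vehicle served as the control. HEK293T reporter cells, 16 hr at 37C, then 30 min Amplite at room temperature; ATAD5 induction is measured as luciferase activity.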

[2] = qHTS assay for small molecule agonists of the p53 signaling pathway - cell viability (AID 651633; calls by dose curve; also: nearly all actives have a fitted effect of over 30% in size; also: potency is read from the fitted curve at half-maximal effect); settings: p53RE-bla HCT-116 viability, ATP luminescence, 16 h; series mostly up to 83.3 µM
Outline: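 p53RE-bla cells were treated with compound for 16 hours at 37 C. Cytotoxicity was then measured as CellTiter-Glo luminescence after 30 min at room temperature.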

[3] = qHTS assay for small molecule disruptors of the mitochondrial membrane potential - cell viability (AID 720634; calls by dose curve; also: nearly all actives have a fitted effect of over 20% in size; also: potency is read from the fitted curve at half-maximal effect); settings: HepG2 viability, ATP luminescence (CellTiter-Glo), 1 h; series mostly up to 83.2 µM
Outline: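 Viability of HepG2 cells is scored from ATP content by luminescence; cells are exposed to compound for 1 hr at 37 C and 5% CO2, then dosed with m-MPI dye before the CellTiter-Glo reagent.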

[4] = qHTS assay for small molecule disruptors of the mitochondrial membrane potential (AID 720635); settings: HepG2 mitochondrial membrane potential, Mito-MPS dye ratio; series mostly up to 83.2 µM; also: potency is read from the fitted curve at half-maximal effect
Outline: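 HepG2 cells exposed to compound 1 hr at 37C, then Mito-MPS dye 30 min. Ratio read of aggregate (540/590 nm) versus monomer (490/535 nm) fluorescence.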

[5] = qHTS assay to test for compound auto fluorescence at 590 nm (red) in HepG2 cells (AID 720674); settings: HepG2 autofluorescence, red 540/590 nm, 1 h; series mostly up to 91.3 µM
Outline: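 Seeding: 2,000 HepG2 cells/well, MEM/10% FBS, overnight 37 C. Dosing: compound vs DMSO. Incubation: 1 hr, 37 C, 5% CO2. Read: fluorescence 540 ex/590 em, Rose Bengal sodium as red reference.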

[6] = qHTS assay to test for compound auto fluorescence at 535 nm (green) in HepG2 cells (AID 720675); settings: green autofluorescence 485/535 nm, 1 h; series mostly up to 91.3 µM
[7] = qHTS assay to test for compound auto fluorescence at 460 nm (blue) in HEK293 cells (AID 720678); settings: blue autofluorescence 405/460 nm; series mostly up to 91.3 µM
Outline: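 After cell attachment (4-5 hr, 37C), compounds were pinned onto HEK293 monolayers in 10% dialyzed FBS medium. The blue channel (405/460 nm) was read following overnight culture. Equivalency was calculated against triamterene.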

[8] = qHTS assay to test for compound auto fluorescence at 590 nm (red) in HEK293 cells (AID 720679); settings: red autofluorescence 540/590 nm; series mostly up to 91.3 µM
Outline: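 Plates of HEK293 cells (10% dialyzed FBS) are treated with 23 nL compound or DMSO vehicle after a 4-5 hr attachment period, incubated overnight at 37C, and read for red fluorescence at 540/590nm.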

[9] = qHTS assay to test for compound auto fluorescence at 535 nm (green) in HEK293 cells (AID 720680); settings: green autofluorescence 485/535 nm; series mostly up to 91.3 µM
[10] = qHTS assay to test for compound auto fluorescence at 460 nm (blue) in HEK293 cell free culture (AID 720681); settings: cell-free medium, autofluorescence 405/460 nm (blue); series mostly up to 91.3 µM
Outline: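 Compounds were added to cell-free DMEM with 10% FBS and fluorescence read directly. The blue channel used 405 nm excitation and 460 nm emission, with triamterene as the reference fluorophore.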

[11] = qHTS assay to test for compound auto fluorescence at 535 nm (green) in HEK293 cell free culture (AID 720682); settings: cell-free medium, green autofluorescence 485/535 nm, active compounds read high; series mostly up to 91.3 µM
Outline: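 Each library compound, or DMSO control, is added by pintool to medium alone, comprising DMEM and 10% FBS. Emission at 535 nm following 485 nm excitation is quantified against fluorescein.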

[12] = qHTS assay to test for compound auto fluorescence at 590 nm (red) in HEK293 cell free culture (AID 720683); settings: cell-free medium autofluorescence, Ex540/Em590 red; series mostly up to 91.3 µM
Outline: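 Cell-free wells of DMEM with 10% FBS received compound, and intrinsic fluorescence was read at excitation/emission 540/590 nm. Values expressed as equivalence to Rose Bengal sodium.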

[13] = qHTS assay to test for compound auto fluorescence at 590 nm (red) in HepG2 cell free culture (AID 720684); settings: cell-free medium autofluorescence, red 540/590 nm; series mostly up to 91.3 µM
Outline: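 Rose Bengal sodium served as the reference for red signal. Test compounds were dispensed into serum-containing MEM (10% FBS) without cells, and plates were read at 540/590 nm.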

[14] = qHTS assay to test for compound auto fluorescence at 460 nm (blue) in HepG2 cell free culture (AID 720685); settings: Cell-free culture medium, blue autofluorescence 405/460 nm; series mostly up to 91.3 µM
Outline: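 Cell-free plates of MEM plus 10% FBS received 23 nL compound or DMSO vehicle; blue-channel (405/460 nm) intensity scored against triamterene as reference fluorophore.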

[15] = qHTS assay to test for compound auto fluorescence at 535 nm (green) in HepG2 cell free culture (AID 720686); settings: Cell-free medium, green autofluorescence 485/535 nm; series mostly up to 91.3 µM
[16] = qHTS assay to test for compound auto fluorescence at 460 nm (blue) in HepG2 cells (AID 720687); settings: autofluorescence 405/460 nm, 1 h; series mostly up to 91.3 µM
Outline: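 HepG2 cells in MEM with 10% FBS, attached overnight at 37 C, were exposed to compound or DMSO for 1 hr at 37 C, 5% CO2. Blue fluorescence was read at 405/460 nm, with triamterene as reference fluorophore.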

[17] = target: Glucocorticoid receptor (Homo sapiens) (UniProt P04150); assay: qHTS assay to identify small molecule antagonists of the glucocorticoid receptor (GR) signaling pathway (AID 720692; active = well fitted inhibition curve with a large enough effect in the signal ratio in the repeat runs, not every such curve was filed as active; the % refers to the signal ratio; also: potency is read from the fitted curve at half-maximal effect); settings: GR-bla HeLa, beta-lactamase FRET ratio, dexamethasone-stimulated, 18 h; series mostly up to 58.5 µM
Sequence of Glucocorticoid receptor (Homo sapiens) (P04150 whole entry, looked up): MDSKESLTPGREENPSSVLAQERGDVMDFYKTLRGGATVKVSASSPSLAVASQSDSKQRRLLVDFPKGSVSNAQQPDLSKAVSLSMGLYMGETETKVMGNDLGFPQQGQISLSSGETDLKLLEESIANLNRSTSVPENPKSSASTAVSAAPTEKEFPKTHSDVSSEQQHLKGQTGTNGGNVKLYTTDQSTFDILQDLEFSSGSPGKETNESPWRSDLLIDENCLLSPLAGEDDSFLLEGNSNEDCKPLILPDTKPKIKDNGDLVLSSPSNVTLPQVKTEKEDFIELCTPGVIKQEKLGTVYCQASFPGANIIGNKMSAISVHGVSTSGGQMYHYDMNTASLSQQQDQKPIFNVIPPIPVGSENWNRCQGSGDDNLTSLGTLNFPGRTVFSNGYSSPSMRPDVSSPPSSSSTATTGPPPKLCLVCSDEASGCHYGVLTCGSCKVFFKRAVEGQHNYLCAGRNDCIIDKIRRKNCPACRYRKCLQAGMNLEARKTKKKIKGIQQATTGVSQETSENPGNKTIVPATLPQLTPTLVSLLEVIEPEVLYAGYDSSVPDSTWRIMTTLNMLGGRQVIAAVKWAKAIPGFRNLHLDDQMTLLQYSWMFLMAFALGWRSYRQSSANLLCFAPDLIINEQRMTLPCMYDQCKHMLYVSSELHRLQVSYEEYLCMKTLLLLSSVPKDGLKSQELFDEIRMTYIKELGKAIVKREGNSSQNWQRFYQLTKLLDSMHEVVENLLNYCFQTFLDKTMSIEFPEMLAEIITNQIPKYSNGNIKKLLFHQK
Outline: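 In a 1536-well cell format, compounds were added 4 h after seeding GR-bla HeLa cells, together with dexamethasone at 5 nM final; reporter activity was measured by FRET-substrate fluorescence following 18 h at 37 C.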

[18] = qHTS assay for small molecules that induce genotoxicity in human embryonic kidney cells expressing luciferase-tagged ATAD5 - cell viability (AID 651634; calls by dose curve; also: nearly all actives have a fitted effect of over 25% in size); settings: HEK293T ATAD5-luc cells viability, CellTiter-Fluor, 15.5 h; series mostly up to 83.3 µM
Outline: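 Here HEK293T cells with the ATAD5 luciferase reporter are incubated with test compounds for 15.5 hr, and cytotoxicity is then gauged by measuring protease activity in live cells using fluorescence.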

[19] = target: Glucocorticoid receptor (Homo sapiens) (UniProt P04150); assay: qHTS assay to identify small molecule agonists of the glucocorticoid receptor (GR) signaling pathway (AID 720691; active = well fitted activation curve with a large enough effect in the signal ratio in the repeat runs, not every such curve was filed as active; the % refers to the signal ratio); settings: GR-bla HeLa, beta-lactamase reporter ratio, 18 h; series mostly up to 62.4 µM
Outline: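 Compounds in DMSO, alongside positive controls, were added to GR-bla HeLa reporter cells and incubated 18 h at 37 C; GRE-driven beta-lactamase was detected by fluorescence after 2 h with FRET substrate at room temperature.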

Measured: Potency

OCCBr
not listed: [18] | [19]
inactive: all other assays above

COC(=O)C1=CCCN(C)C1
not listed: [16]
inactive: all other assays above

CCOP(=S)(OCC)SCSc1ccc(Cl)cc1
inactive: all assays above

COP(=S)(OC)Oc1c(Cl)cc(C)cc1Cl
active: [4] 24.3 µM
inactive: all other assays above

CCOP(=S)(OCC)SCSP(=S)(OCC)OCC
not listed: [3] | [4] | [7] | [11]
inactive: all other assays above

CCC#N
not listed: [3] | [4] | [7]
inactive: all other assays above

CNC(=O)Oc1c(C(C)(C)C)cc(C)cc1C(C)(C)C
not listed: [4] | [17] | [19]
inactive: all other assays above

CCSC(=O)N(CC)C1CCCCC1
not listed: [4] | [14] | [17]
inactive: all other assays above

CC(=O)C(Cl)Cl
not listed: [4] | [14]
inactive: all other assays above

Nc1cc2c3c(c1)C(c1ccccc1)=N[C@@H](NC(=O)c1cccnc1)C(=O)N3CC2
not listed: [4] | [8] | [14]
inactive: all other assays above

CC(CCc1ccccc1)NC(C)C(O)c1ccc(O)cc1 (configuration not stated)
not listed: [4] | [7] | [8] | [14] | [17]
inactive: all other assays above

N#CC(CCc1ccc(Cl)cc1)(Cn1cncn1)c1ccccc1 (configuration not stated)
active: [2] 6.86 µM | [4] 48.6 µM | [17] 49 µM
not listed: [8] | [16] | [18] | [19]
inactive: all other assays above

COC(=O)C(C)Oc1ccc(Oc2ccc(Cl)cc2Cl)cc1 (configuration not stated)
not listed: [4] | [7] | [11] | [17] | [19]
inactive: all other assays above

O=C(Cc1ccccc1)OCc1ccccc1
not listed: [4] | [16] | [19]
inactive: all other assays above

COc1cc(C[C@@H](C)N)c(OC)cc1C
inactive: all assays above

CCCCc1ccc(O)cc1
active: [4] 48.5 µM
not listed: [7]
inactive: all other assays above

O=C1CN=C(c2ccccc2)c2cc([N+](=O)[O-])ccc2N1
not listed: [18] | [19]
inactive: all other assays above

N#CC(O)c1ccccc1 (configuration not stated)
not listed: [11]
inactive: all other assays above

O=[N+]([O-])c1cccc(O)c1
active: [4] 43.4 µM
not listed: [7] | [17] | [18] | [19]
inactive: all other assays above

CCN(CC)C(C)C(=O)c1ccccc1 (configuration not stated)
not listed: [14] | [17] | [19]
inactive: all other assays above

CC1(C)C(=O)NC(=O)NC1=O
not listed: [8] | [14] | [16] | [18]
inactive: all other assays above

Cc1ncsc1CCCl
not listed: [4] | [16]
inactive: all other assays above

O=C(Nc1ccccc1)N(Cc1ccc(Cl)cc1)C1CCCC1
active: [3] 61.1 µM | [4] 15.4 µM
not listed: [11] | [17] | [18]
inactive: all other assays above

Oc1c(Cl)cccc1Cl
not listed: [7] | [17] | [19]
inactive: all other assays above

COc1ncc(F)c2nc(S(=O)(=O)Nc3c(F)cccc3F)nn12
not listed: [4] | [7]
inactive: all other assays above

Nc1n[nH]c(N)n1
not listed: [4] | [18]
inactive: all other assays above

COc1cc(OC)nc(NC(=O)NS(=O)(=O)c2ncccc2C(=O)N(C)C)n1
not listed: [1] | [8] | [14] | [17] | [19]
inactive: all other assays above

CCOP(=S)(OCC)Oc1ncn(-c2ccccc2)n1
active: [4] 6.86 µM
not listed: [1] | [14] | [17] | [19]
inactive: all other assays above

CCC(C)(C)c1cc(-n2nc3ccccc3n2)c(O)c(C(C)(C)CC)c1
not listed: [1] | [8]
inactive: all other assays above

CC(C)CC(N(C)C)C1(c2ccc(Cl)cc2)CCC1 (configuration not stated)
not listed: [4] | [14] | [18]
inactive: all other assays above

CC(C)CC#N
not listed: [7] | [11] | [16] | [18]
inactive: all other assays above

O=C1OC(=O)C2C1C1(Cl)C(Cl)=C(Cl)C2(Cl)C1(Cl)Cl (configuration not stated)
not listed: [2] | [4] | [16]
inactive: all other assays above
